Results reported in PubChem BioAssay AID1159580 (chemical genetic matrix, 2015).
“And” between values parts separate entries of the source, which are not always exact repeats. Identical values can stand only once. Out of some 5,500 compounds screened, about 2,000 (36%) were called active. About 18% were inconclusive and are not listed. Rule as the data show it: active = normalized growth mostly below about 0.91 (no sharp cut-off); inconclusive = no clear call, values can overlap the other calls; inactive = mostly above about 0.92. The list shows a part of the results.

Experiment: chemical genetic growth profiling, strain panel (AID 1159580);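 also: tested at 20 µM; growth read once vehicle control cultures reached saturation at 30 °C; 1 = growth at the plate median or of vehicle wells; lower values mean less growth of the strain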
Details: S. cerevisiae deletion strains, growth OD

Measured: normalized growth

COC1CC(O[C@H]2CC[C@]3(C=O)C4CC[C@]5(C)C(C6=CC(=O)OC6)CC[C@]5(O)C4CC[C@]3(O)C2)OC(C)C1O (some centres not stated)
inactive: locus YAL013W, strain DEP1, active compounds read low 1.02 | locus YAL021C, strain ccr4, active compounds read low 0.938 | locus YAL026C, strain drs2, active compounds read low 1.02 | locus YAL030W, strain snc1, active compounds read low 0.978 | locus YBL061C, strain skt5, active compounds read low 0.99 | locus YBR009C, strain hhf1, active compounds read low 0.985 | locus YBR021W, strain FUR4, active compounds read low 1.01 | locus YBR023C, strain chs3, active compounds read low 0.967 | locus YBR171W, strain sec66, active compounds read low 1 | locus YBR229C, strain ROT2, active compounds read low 1.02 | locus YBR231C, strain swc5, active compounds read low 1 | locus YBR279W, strain paf1, active compounds read low 1 | locus YCL011C, strain gbp2, active compounds read low 0.961 | locus YCL016C, strain dcc1, active compounds read low 0.954 | locus YCL029C, strain bik1, active compounds read low 0.994 | locus YCL069W, strain vba3, active compounds read low 0.969 | locus YCR088W, strain abp1, active compounds read low 0.983 | locus YDL005C, strain med2, active compounds read low 0.969 | locus YDL035C, strain GPR1, active compounds read low 1.04 | locus YDL040C, strain nat1, active compounds read low 0.986 | locus YDL074C, strain BRE1, active compounds read low 1.09 | locus YDL101C, strain DUN1, active compounds read low 1.02 | locus YDL134C, strain PPH21, active compounds read low 1.02 | locus YDL185W, strain tfp1, active compounds read low 0.995 | locus YDL192W, strain arf1, active compounds read low 1.02 | locus YDR001C, strain nth1, active compounds read low 0.955 | locus YDR069C, strain doa4, active compounds read low 0.994 | locus YDR101C, strain arx1, active compounds read low 1.02 | locus YDR137W, strain rgp1, active compounds read low 0.975 | locus YDR159W, strain sac3, active compounds read low 1 | locus YDR162C, strain NBP2, active compounds read low 1.03 | locus YDR195W, strain ref2 0.914 | locus YDR297W, strain sur2, active compounds read low 0.999 | locus YDR318W, strain mcm21, active compounds read low 1.01 | locus YDR334W, strain swr1, active compounds read low 0.977 | locus YDR335W, strain msn5, active compounds read low 0.955 | locus YDR388W, active compounds read low 0.987 | locus YDR392W, strain spt3, active compounds read low 0.903 | locus YDR502C, strain sam2, active compounds read low 0.987 | locus YEL003W, strain gim4, active compounds read low 1.01 | locus YEL037C, strain rad23, active compounds read low 0.977 | locus YEL061C, strain CIN8 (second series), active compounds read low 0.981 | locus YER015W, strain faa2, active compounds read low 0.975 | locus YER016W, strain bim1, active compounds read low 0.983 | locus YER110C, active compounds read low 0.986 | locus YER111C, strain swi4, active compounds read low 0.994 | locus YER155C, strain BEM2 (second series), active compounds read low 1.01 | locus YER155C, strain BEM2, active compounds read low 1.01 | locus YER167W, strain BCK2, active compounds read low 1.03 | locus YFR010W, strain ubp6, active compounds read low 1 | locus YGL078C, strain dbp3, active compounds read low 0.992 | locus YGL086W, strain mad1, active compounds read low 0.998 | locus YGL167C, strain pmr1, active compounds read low 0.976 | locus YGL173C, strain kem1, active compounds read low 0.992 | locus YGL227W, strain vid30, active compounds read low 0.987 | locus YGL240W, strain doc1, active compounds read low 1 | locus YGL248W, strain PDE1, active compounds read low 1.01 | locus YGL253W, strain hxk2, active compounds read low 0.997 | locus YGR078C, strain PAC10, active compounds read low 1.02 | locus YGR135W, strain pre9, active compounds read low 0.981 | locus YGR229C, strain SMI1, active compounds read low 1.04 | locus YGR252W, strain gcn5, active compounds read low 0.949 | locus YHR013C, strain ard1, active compounds read low 0.934 | locus YHR027C, strain rpn1, active compounds read low 0.97 | locus YHR030C, strain SLT2, active compounds read low 1.02 and 0.984 | locus YHR079C, strain IRE1 (second series), active compounds read low 0.998 | locus YHR079C, strain IRE1, active compounds read low 1.01 | locus YHR094C, strain hxt1, active compounds read low 0.984 | locus YHR129C, strain ARP1, active compounds read low 1.02 | locus YHR142W, strain chs7, active compounds read low 0.918 | locus YHR200W, strain rpn10, active compounds read low 0.992 | locus YIL066C, strain RNR3, active compounds read low 1.05 | locus YIL073C, strain SPO22, active compounds read low 1.01 | locus YIL125W, strain kgd1, active compounds read low 1 | locus YIR030C, strain dcg1, active compounds read low 0.993 | locus YJL092W, strain hpr5, active compounds read low 0.985 | locus YJL095W, strain BCK1 (second series), active compounds read low 0.987 | locus YJL095W, strain BCK1, active compounds read low 1.04 and 0.985 | locus YJL115W, strain asf1, active compounds read low 0.964 | locus YJL129C, strain trk1, active compounds read low 0.958 | locus YJL134W, strain LCB3, active compounds read low 1.01 | locus YJL154C, strain vps35, active compounds read low 0.967 | locus YJL164C, strain tpk1, active compounds read low 0.99 | locus YJL166W, strain qcr8, active compounds read low 0.996 | locus YJL168C, strain set2, active compounds read low 0.994 | locus YJL187C, strain SWE1 (second series), active compounds read low 1.02 | locus YJR066W, strain TOR1, active compounds read low 0.904 | locus YKL009W, strain mrt4, active compounds read low 1.04 | locus YKL068W, active compounds read low 1 | locus YKL085W, strain MDH1 (second series), active compounds read low 1 | locus YKL085W, strain MDH1, active compounds read low 1 | locus YKL160W, strain elf1, active compounds read low 0.962 | locus YKL190W, strain CNB1, active compounds read low 1.02 | locus YKR001C, strain vps1, active compounds read low 0.992 | locus YKR026C, strain gcn3, active compounds read low 0.987 | locus YKR091W, strain srl3, active compounds read low 0.968 | locus YLL001W, strain dnm1, active compounds read low 0.963 | locus YLL026W, active compounds read low 0.982 | locus YLL041C, strain sdh2, active compounds read low 0.971 | locus YLR027C, strain aat2, active compounds read low 1.02 | locus YLR039C, strain RIC1, active compounds read low 1.08 | locus YLR058C, strain SHM2, active compounds read low 1.03 | locus YLR102C, strain apc9, active compounds read low 0.996 | locus YLR113W, strain HOG1, active compounds read low 1.02 | locus YLR221C, strain rsa3, active compounds read low 1.02 | locus YLR258W, strain gsy2, active compounds read low 0.962 | locus YLR262C, strain YPT6 (second series), active compounds read low 1.01 | locus YLR262C, strain YPT6, active compounds read low 1.11 | locus YLR268W, strain sec22, active compounds read low 1.02 | locus YLR320W, strain mms22, active compounds read low 1.03 | locus YLR330W, strain CHS5, active compounds read low 1.02 | locus YLR342W, strain FKS1 (second series), active compounds read low 1.06 | locus YLR342W, strain FKS1, active compounds read low 1 | locus YLR357W, strain rsc2, active compounds read low 0.95 | locus YLR370C, strain arc18, active compounds read low 0.98 | locus YLR371W, strain rom2, active compounds read low 1.01 | locus YLR384C, strain iki3, active compounds read low 0.969 | locus YLR418C, strain cdc73, active compounds read low 0.958 | locus YML016C, strain PPZ1, active compounds read low 1.02 | locus YML032C, strain rad52, active compounds read low 0.994 | locus YML120C, strain ndi1, active compounds read low 0.947 | locus YML124C, strain tub3, active compounds read low 0.997 | locus YMR058W, strain fet3, active compounds read low 0.992 | locus YMR078C, strain ctf18, active compounds read low 0.99 | locus YMR125W, strain sto1, active compounds read low 0.926 | locus YMR129W, active compounds read low 0.989 | locus YMR205C, strain PFK2, active compounds read low 0.984 | locus YMR223W, strain ubp8, active compounds read low 0.995 | locus YMR231W, strain pep5, active compounds read low 1 | locus YMR307W, strain GAS1, active compounds read low 1.16 | locus YNL067W, strain RPL9B, active compounds read low 1 | locus YNL071W, strain lat1, active compounds read low 0.967 | locus YNL183C, strain NPR1, active compounds read low 0.927 | locus YNL209W, strain ssb2, active compounds read low 0.984 | locus YNL233W, strain BNI4, active compounds read low 1.02 | locus YNL248C, strain rpa49, active compounds read low 0.904 | locus YNL250W, strain rad50, active compounds read low 0.972 | locus YNL271C, strain bni1, active compounds read low 1.01 | locus YNL298W, strain CLA4, active compounds read low 0.998 | locus YNL307C, strain MCK1, active compounds read low 0.998 | locus YNL322C, strain KRE1 (second series), active compounds read low 0.971 | locus YNL322C, strain KRE1, active compounds read low 1.02 | locus YNR049C, strain mso1, active compounds read low 0.951 | locus YNR052C, strain pop2, active compounds read low 0.988 | locus YOL012C, strain htz1 0.64 | locus YOL147C, strain pex11, active compounds read low 0.987 | locus YOR001W, strain rrp6, active compounds read low 0.989 | locus YOR061W, strain CKA2, active compounds read low 1.05 | locus YOR069W, strain VPS5, active compounds read low 1.02 | locus YOR070C, strain gyp1, active compounds read low 1 | locus YOR080W, strain dia2, active compounds read low 0.991 | locus YOR083W, strain WHI5, active compounds read low 0.973 | locus YOR106W, strain vam3, active compounds read low 0.922 | locus YOR136W, strain idh2, active compounds read low 0.958 | locus YOR144C, strain elg1, active compounds read low 0.989 | locus YOR184W, strain ser1, active compounds read low 1.04 | locus YOR231W, strain MKK1, active compounds read low 1.01 | locus YOR265W, strain rbl2, active compounds read low 0.997 | locus YOR270C, strain vph1, active compounds read low 1.08 | locus YOR290C, strain snf2, active compounds read low 0.888 | locus YOR316C, strain cot1, active compounds read low 0.984 | locus YPL051W, strain arl3, active compounds read low 0.992 | locus YPL055C, strain LGE1, active compounds read low 1.06 | locus YPL078C, strain atp4, active compounds read low 0.927 | locus YPL106C, strain sse1, active compounds read low 0.966 | locus YPL240C, strain hsp82, active compounds read low 0.988 | locus YPL256C, strain CLN2, active compounds read low 1.01 | locus YPR119W, strain clb2, active compounds read low 0.992 | locus YPR141C, strain kar3, active compounds read low 0.992 | locus YPR163C, strain tif3, active compounds read low 0.993 | locus YPR167C, strain met16, active compounds read low 0.987 | strain wtn01, active compounds read low 1.01
